Screening data (PubChem)
Mito fusion yeast: inhibitors of mitochondrial division or activators of mitochondrial fusion; S. cerevisiae fusion-defective mutant growth rescue, CellTiterGlo 48 h; Potency, µM (doses to about 46.1 µM), without a hit: at the top dose growth rescue (activation), usual class: activators; 0.23% of 320,000 active; AID 485298; further: % of control where 0% means no effect; nearly all actives have a fitted effect of over 45% in size
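Compounds are tested for their ability to restore growth of mitochondrial fusion-defective yeast strains at non-permissive 37C in YPEG medium over 48 hours. Viability is quantified by luciferase luminescence.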
TDP-43 yeast inh: rescues yeast growth from TDP-43 toxicity | Potency, µM (titrated, usually from 46.1 µM), inactives show at the highest dose growth rescue (activation), hits mostly activators | AID 652104 | TDP-43 expressing yeast growth rescue, BacTiter-Glo, 24 h | 1.8% of 410,000 active; further: % of control where 0% means no effect; nearly all actives have a fitted effect of over 50% in size
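Yeast cells expressing TDP-43 under galactose induction are exposed to compounds for 24 hr at 30 deg C. BacTiter-Glo luminescence measures growth, so protective compounds score as activators.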
Abeta yeast res: restores growth of yeast expressing A-beta42 peptide; yeast expressing A-beta42, growth rescue, OD600, 48 h; response scale: 0% DMSO, 100% iron-clioquinol control; Potency, µM (top dose mostly 46.1 µM), most hits filed as activators; 0.063% of 410,000 active; further: nearly all actives have a fitted effect of over 55% in size
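Growth rescue measured by 600 nm absorbance after 48 h yeast culture at 30 C with compound. Values normalized between DMSO and an equimolar ferric chloride plus clioquinol control.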
ERG Ets-DNA blk: blocks human ERG Ets domain binding to DNA; AID 624246; fluorescence polarization, His-ERG Ets domain / labelled DNA; Potency, µM (doses to about 76.9 µM), for inactives: at the highest dose FP activity, negative = inhibition, most hits filed as inhibitors; 0.028% of 370,000 active; active means well fitted inhibition curve with a large enough effect in the polarisation, with a control signal flat; inconclusive means small, poorly fitted or top-dose-only effect, or effect the other way, or a change in a side signal; inactive means no such curve, though single readings can be large or run the other way; the % refers to the polarisation;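 further: polarization taken with two DNA probes labelled with fluorescein and Texas red; % of control where 0% means no effect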
Target sequence (P11308 whole entry, looked up, the tested form may be a part): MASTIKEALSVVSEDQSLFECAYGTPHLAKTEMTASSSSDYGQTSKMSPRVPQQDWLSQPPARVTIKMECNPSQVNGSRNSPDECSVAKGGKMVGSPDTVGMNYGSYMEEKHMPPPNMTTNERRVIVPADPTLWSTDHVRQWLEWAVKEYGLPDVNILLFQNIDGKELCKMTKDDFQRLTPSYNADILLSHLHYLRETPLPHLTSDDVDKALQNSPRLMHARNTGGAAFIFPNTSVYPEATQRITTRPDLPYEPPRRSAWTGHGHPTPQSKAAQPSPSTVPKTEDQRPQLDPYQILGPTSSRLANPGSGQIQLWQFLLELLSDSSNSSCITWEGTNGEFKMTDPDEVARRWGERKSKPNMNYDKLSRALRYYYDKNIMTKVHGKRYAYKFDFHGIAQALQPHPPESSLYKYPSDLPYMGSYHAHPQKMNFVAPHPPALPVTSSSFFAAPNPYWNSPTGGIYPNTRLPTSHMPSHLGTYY
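His-tagged ERG Ets domain (1 uM in the protein solution; 300mM KCl, 50mM Tris-HCl, 1mM EDTA, 1mM DTT, pH 7.5) received compound, then a probe mix of 5 nM fluorescein-DNA and 100nM Texas-615-DNA. Fluorescence polarization was read for both dyes.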
FUS suppressor: rescues growth of FUS-expressing yeast; S. cerevisiae FUS-expressing, growth rescue, OD600, 24 h; Potency, µM (titrated, usually from 76.6 µM), most hits filed as activators; 0.24% of 390,000 active;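 further: plate controls were DMSO vehicle for no effect and reference control for full effect; nearly all actives have a fitted effect of over 55% in size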
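Yeast expressing FUS under galactose induction, OD 0.005 in 2% galactose medium; compounds in a dilution series, 24 h at 30C. Growth rescue by absorbance at 600 nm; CP55940 positive control, DMSO negative.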
aSyn rescue: inhibitors of alpha-synuclein toxicity in yeast | Yeast expressing alpha-synuclein, growth rescue, BacTiter-Glo, 24 h | Potency, µM (top dose mostly 46.1 µM), for the others: at the top dose growth rescue (activation), most hits filed as activators | 0.14% of 370,000 active; further: % of control where 0% means no effect; nearly all actives have a fitted effect of over 65% in size
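Galactose-induced alpha-syn yeast (OD600=0.02, raffinose-pregrown) + pinned cpd, 24 hr, 30 deg C; growth by BacTiter-Glo luminescence. Growth restoration scores as activation.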
Numbers without * were called inactive; i = inactive; ? = inconclusive; . = no result shown; [ ] = remark or other dose. A selection: hits, their analogues and other compounds. The true share with any hit is near 2.2%. Unless noted, the call rests on the fitted dose curve; in most records, active means well fitted curve in the direction sought with a large enough effect; inconclusive means small, poorly fitted or top-dose-only effect, or another doubt; inactive means no such curve, though single readings can be large; an effect the other way counts as inactive or inconclusive. Potency means the concentration at half of the fitted maximal effect.

SMILES	Mito fusion yeast	TDP-43 yeast inh	Abeta yeast res	ERG Ets-DNA blk	FUS suppressor	aSyn rescue
O=c1ccc2ccccc2c2ccccc12	.	3.2µM*	i	.	i	?
CN(Cc1ccco1)S(=O)(=O)c1ccc(CN2C(=O)c3cccnc3C2=O)s1	-5%	18µM*	i	-1%	i	?
C[C@H]1[C@@H](NC(=O)/C=C/c2ccccc2)CC[C@@]23CCCN2C(=O)CCC[C@@H]13	.	.	.	.	i	.
COCCCNC(=O)c1c(NC(=O)c2cc(=O)c3ccccc3o2)sc2c1CCCC2	.	10%	i	?	i	.
Cc1ccc(Cl)cc1-n1ncc2c(NCc3ccc(F)cc3)ncnc21	.	20µM*	i	-4%	i	.
Cc1ccc(C2N3CC4(C)CN2CC(c2ccccc2)(C3)C4=O)cc1 (centres undefined)	.	14%	i	0%	i	.
c1ccc(OCCNc2ccn3nc(-c4cccs4)cc3n2)cc1	.	14µM*	i	.	i	-1%
O=C(C1COc2ccccc2O1)N1CCN(Cc2ccc3c(c2)OCO3)CC1 (centres undefined)	8%	-11%	i	8%	i	-4%
Nc1nonc1-c1nc2ccccc2n1CC(=O)Nc1cccc(C(F)(F)F)c1	.	-5%	i	14%	i	.
COc1ccc(/C=C2\COc3ccccc3C2=O)cc1OC	-11%	2.8µM*	i	16%	i	23%
O=C1NC[C@H](c2ccccc2)OC(=O)[C@H](Cc2ccc(F)cc2)CC/C=C/C[C@@H]1CC(=O)N(CCO)Cc1ccccc1	.	18%	i	-2%	?	4%
COc1ccc(C)cc1S(=O)(=O)N1CCC(C)CC1	-7%	19%	i	-9%	i	7%
COC(C/C=C/C(=O)COCc1ccccc1)OC	-69%	13µM*	i	5%	i	6%
O=C(NCCSc1c[nH]c2ccccc12)c1ccc(Cl)cc1	.	-9%	i	?	i	.
COc1ccc(OC)c(NC(=O)c2csc(Cl)c2OC)c1	10µM*	20µM*	i	10%	?	6%
CC(C)CC(CCOCCO)NC(=O)OCc1ccccc1[N+](=O)[O-] (centres undefined)	.	.	.	.	i	.
Cc1ccc(C)c(-c2nnc(NC(=O)COc3ccccc3)o2)c1	?	14µM*	i	-3%	i	11µM*
CCn1c(SCC(=O)Nc2nnc(C)s2)nnc1-c1ccco1	-3%	-11%	i	4%	i	-11%
O=S(=O)(Nc1ccccc1)c1ccc(-c2cnc(C3CC3)o2)cc1	1%	35µM*	i	-5%	i	-15%
COc1ccc(Oc2ncccc2[N+](=O)[O-])cc1	-4%	5%	i	0%	i	1%
O=C(CSc1cccc[n+]1[O-])c1cc(Cl)ccc1Cl	-9%	11µM*	?	-11%	i	12%
COc1cccc(C(=O)NC(=S)Nc2ccccc2N2CCOCC2)c1	0%	13µM*	i	-1%	.	16%
CCOc1ccccc1NC(=O)C1CCN(S(=O)(=O)c2ccccc2)CC1	.	0%	i	-3%	i	.
Cc1ccc(-c2nnn(CC(=O)N(CC3CCCO3)C(C(=O)NC3CCCC3)c3ccc(O)cc3)n2)o1 (centres undefined)	1%	-8%	i	14%	28µM*	-4%
Cc1cc(C)c(NS(=O)(=O)c2ccc3c(c2)CC(C)N3C(=O)C2CCC2)c(C)c1 (centres undefined)	.	11µM*	i	-11%	?	.
SMILES	Mito fusion yeast	TDP-43 yeast inh	Abeta yeast res	ERG Ets-DNA blk	FUS suppressor	aSyn rescue
CC1c2cc3c(cc2CCN1C(=O)c1cccc(Cl)c1)OCCCO3 (centres undefined)	3%	13µM*	i	-6%	i	0%
C[C@H](c1ccccc1)N1C[C@@H](COCc2ccccc2)Oc2cc(N3CC[C@@H](O)C3)ccc2S1(=O)=O	.	28µM*	i	.	i	0%
Cc1noc2ncnc(N3CCN(c4ccccc4F)CC3)c12	.	22µM*	i	-6%	i	?
Cn1ncc2c(NCc3ccccc3)nc(NCCCO)nc21	5%	10%	i	-9%	i	-8%
Cc1cccc(C(=O)N2CCN=C2SCc2ccc([N+](=O)[O-])cc2)c1	-5%	10µM*	i	8%	i	4%
COc1ccc([C@H]2CC(=O)C=C(c3cc(C)ccc3F)C2)cc1	?	20µM*	?	-8%	?	?
Cc1cc(Cl)ccc1Nc1ncnc2onc(C)c12	.	36%	i	0%	i	.
Cc1ccc(CSc2nc(=O)c3c(C)cc(C)nc3n2C2CC2)cc1	.	3.2µM*	i	-2%	?	.
CC[C@]12c3[nH]c4cc(-c5ccco5)ccc4c3CCN1C(=O)[C@@H](CC(=O)NCc1ccc(OC)c(OC)c1)C[C@@H]2C(=O)N1CCN(C(=O)c2ccco2)CC1	.	19%	i	13%	35µM*	4%
COc1ccc(-n2c(=O)c3c4c(sc3n(CC(=O)N3CCCCC3C)c2=O)CCC4)c(OC)c1 (centres undefined)	.	12%	i	-3%	i	.
CC(CCc1ccccc1)NC(=O)c1nnc(Cc2ccc(Cl)cc2)o1 (centres undefined)	24%	22µM*	i	9%	i	27%
Cc1cccc(C2=NN(c3ccccc3)[C@@H](C(=O)N3CCOC3=O)[C@@H]2c2ccc(Cl)cc2)c1	.	-10%	i	-7%	?	16%
CCc1cccc(N2C(=O)N(Cc3c(F)cccc3Cl)c3ccccc3S2(=O)=O)c1	.	6%	i	-2%	i	.
c1csc(Cn2c(-c3cccs3)nc3ccccc32)c1	8%	13µM*	i	0%	i	-16%
O=C1C=C(c2cc(F)ccc2F)C[C@@H](c2ccc(Cl)cc2)C1	?	20µM*	i	6%	i	13%
CC(C)NC(=O)NC(=O)COC(=O)c1ccc(S(=O)(=O)Nc2ccccc2)cc1	4%	-10%	i	-11%	i	-2%
Cc1ccc(CNC(=O)COc2cc(O)c3c(c2)OC(C)(C)CC3=O)cc1	0%	13µM*	i	-5%	?	9%
O=C(CN1CCN(CCN2C(=O)c3cccc4cccc(c34)C2=O)CC1)c1ccc(F)cc1	-7%	-28%	i	-6%	i	7%
CC(=O)Nc1ccc(S(=O)(=O)NCc2cccn2Cc2cccc(C)c2)cc1	.	16%	i	-5%	i	.
COc1ccc(-c2noc(C3CC(=O)N(c4cc(C)cc(C)c4)C3)n2)cc1 (centres undefined)	.	?	i	1%	i	.
